This is a sample that favours compounds with a hit; in the whole collection about 1.8% have one here.
EBV gp42 inh: Epstein-Barr virus gp42 inhibitors, primary screen, biochemical, uHTS, fluorescence polarization | inhibition, % (tested at 21.74 µM) | hit rate 0.42% among 220,000 | Fluorescence polarization binding assay, mP read-out | Glycoprotein 42 (Epstein-Barr virus (strain AG876)), Q1HVG2 | AID 1085, 2008; in the data active = inhibition above about 50%
Target sequence (Q1HVG2 whole entry, looked up): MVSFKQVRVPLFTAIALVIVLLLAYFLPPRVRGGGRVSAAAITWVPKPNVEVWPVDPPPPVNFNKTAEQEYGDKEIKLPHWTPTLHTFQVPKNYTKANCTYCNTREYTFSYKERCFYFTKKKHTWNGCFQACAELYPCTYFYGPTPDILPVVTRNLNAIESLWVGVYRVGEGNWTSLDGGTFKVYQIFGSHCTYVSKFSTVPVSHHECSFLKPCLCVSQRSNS
MLLE-PAM2 inh: inhibitors of PABP1 MLLE–PAM2 peptide binding, primary screen, biochemical, fluorescence polarization, FITC-PAM2, GST-MLLE | hit rate 0.36% among 360,000 | Polyadenylate-binding protein 1 (Homo sapiens), P11940 | inhibition, % at 20 µM; in the data active = inhibition above about 35%, passing the limit was not always enough;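 also: plate controls were DMSO wells with GST-MLLE for no effect and wells lacking GST-MLLE protein for full effect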
PABP FP inh: PABP poly(A) RNA binding inhibitors, primary screen, biochemical, fluorescence polarization, uHTS | hit rate 1% among 290,000 | calls only at 35 µM;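 also: calls also rest on retests at 20 µM and on dose response follow-up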
eIF4H inh: human eIF4H binding inhibitors, primary screen, translation initiation inhibitor project, biochemical, uHTS, fluorescence polarization; hit rate 0.94% among 290,000; Eukaryotic translation initiation factor 4H (Homo sapiens), Q15056; inhibition, % at 35 µM; AID 2012, 2009; eIF4H fluorescence polarization binding assay;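 also: calls also rest on retests at 20 µM and on dose response follow-up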
MEX-5 binding: MEX-5 zinc finger RNA-binding disruptors – biochemical, C. elegans, fluorescence polarization, MLPCN library, primary screen. Zinc finger protein mex-5 (Caenorhabditis elegans), Q9XUB2. MEX-5/FITC-TCR2 RNA binding; active compounds read low. activity score (negative = inhibition of binding), % at 10 µM. hit rate 0.38% among 300,000. AID 1832, 2009;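 active = inhibition past about -25% in most replicates, and total fluorescence under double the plate's negative control median, limit read from the data; inconclusive = replicates evenly split on the limit, or fluorescence at least double controls; inactive = too little inhibition in most replicates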;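 also: 0% = DMSO and -100% = 5 µM competing unlabeled TCR2 RNA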
An asterisk follows results filed as active; i = inactive; ? = inconclusive; · = no result given; + = active, no number. Unless noted, no rule for the calls is given here.

SMILES	EBV gp42 inh	MLLE-PAM2 inh	PABP FP inh	eIF4H inh	MEX-5 binding
Cc1ccc(C)c(NC(=O)CCNS(=O)(=O)c2ccc3[nH]c(=O)oc3c2)c1	·	-15.6	i	72.6*	-1.5
Cc1ccc(S(=O)(=O)CC(=O)c2cc(C)c(O)c(C)c2)cc1	-14.8	6.0	+	2.8*	-2.4
O=C(Cc1nnc(NC(=O)c2ccccc2)s1)N/N=C\c1ccc(O)c(O)c1	·	-10.4	i	58.8*	3.2
O=C(Cc1csc(N2CCOCC2)n1)N/N=C/c1ccc(O)c(O)c1O	-4.4	30.7	+	71.8	-19.1
CCC(=O)N1CCN(c2ccc(NC(=S)NC(=O)c3ccc(OC)c([N+](=O)[O-])c3)cc2)CC1	-6.1	41.8*	i	-3.1	-0.8
Cc1cccc(C)c1NC(=O)CS(=O)CC(=O)NCCCc1ccccc1 (stereo not drawn)	-21.4	8.6	+	91.5*	1.5
COc1cccc(S(=O)(=O)Nc2ccc(C(O)(C(F)(F)F)C(F)(F)F)cc2)c1	·	19.5	·	·	·
Nc1nn2c(-c3ccccc3)cc(=O)[nH]c2c1N=Nc1ccc(Br)cc1	60.1*	-2.1	i	42.6	·
O=C(COC(=O)c1ccc(F)cc1Cl)NC1CC1	·	-4.7	·	·	·
CC(=O)Nc1ccc(C(=O)N2CCCCC2c2cc(C(=O)NCc3ccc(F)cc3)no2)cc1 (stereo not drawn)	·	7.0	·	·	·
O=C(O)c1ccccc1NC(=S)NC(=O)c1cccc2ccccc12	4.8	30.8	i	6.8	1.9
N#CC1=C(N)OC2=C(CN(Cc3ccccc3)C/C2=C\c2cccnc2)C1c1cccnc1 (stereo not drawn)	12.2	5.8	i	52.7	-3.0
Cc1cc(SC#N)cc(C)c1NC(=O)CCl	-13.0	28.1	i	7.5	-2.1
COc1ccc(/C=N/Nc2nc(=O)[nH]nc2C)cc1[N+](=O)[O-]	0.6	-17.0	i	-3.0	-0.8
Cc1nnc(SCC(=O)N2CC(=O)Nc3ccccc32)n1-c1ccccc1	-11.7	-16.9	i	-2.1	2.1
O=c1[nH]c2ccccc2nc1Cc1ccccc1	-19.0	8.6	i	-11.1	-0.3
COc1ccc(CCn2c(O)cc3nn(-c4nc5ccccc5s4)c(=O)c-3c2C)cc1	1.3	-56.9	+	68.0*	1.3
O=C(NCC1CCOCC1)C1Cc2c(-c3ccccc3Oc3ccccc3)ccnc2O1 (stereo not drawn)	·	-1.1	·	·	·
Cc1ccccc1N=C(N)Nc1ccccc1C	·	57.9*	·	·	·
Cc1ccc(S(=O)(=O)NNC(=O)c2cccnc2)cc1	-19.0	0.0	i	8.1	-0.4
CCc1nc2ccc(C(=O)Nc3ccc4c(c3)OCC(=O)N4)cn2c1N(C)C(=O)C1CCCCC1	·	2.8	·	·	·
Oc1cc(CNC2CCCCC2)c(O)cc1CNC1CCCCC1	·	52.6*	·	·	·
COc1ccc(-c2onc3ccc(Br)cc23)cc1	127.4*	144.7	i	?	-13.0
N=c1c(S(=O)(=O)c2ccc(Br)cc2)cc2c(=O)n3ccccc3nc2n1Cc1ccco1	·	-30.6	+	96.5*	-1.3
COc1cc(NC(=O)c2ccc(-c3ccc(F)c(F)c3)c3ccoc23)cc(OC)c1OC	·	11.0	·	·	·
SMILES	EBV gp42 inh	MLLE-PAM2 inh	PABP FP inh	eIF4H inh	MEX-5 binding
N#C/C(=C\c1ccc(-c2cccc(Cl)c2)o1)C(=O)Nc1cccc2cccnc12	-1.1	-7.2	+	81.7*	-0.1
CC(C)NC(=O)CCCC(=O)NC(C)C	-21.1	2.7	+	2.2*	-0.4
OCCCNc1ncnc2c1ncn2[C@H]1CN(Cc2ccc(Cl)cc2)C[C@@H](CO)O1	·	-7.9	·	·	·
Cc1ccccc1C1C(C#N)=C2N=C(N)c3c(sc4c3CCCCC4)N2C2=C1C(=O)CC(C)(C)C2 (stereo not drawn)	12.6	13.2	i	114.2*	-2.4
COc1ccc(C(=O)c2sc3nc(C)cc(-c4cccs4)c3c2N)cc1	101.9*	-18.9	i	20.9	-44.4*
CC(C)C(=O)NC(=S)Nc1c(Cl)ccc2nsnc12	-7.9	18.2	+	78.6*	1.4
Nc1c(/C=C2/C=CC(=O)C(O)=C2)c(=O)nc2sc(CC(=O)N3CCCC3)nn12	·	-33.6	+	55.2*	-16.4
O=C(NC(NC(=S)Nc1ccc(Cl)cc1Cl)C(Cl)(Cl)Cl)c1cccc([N+](=O)[O-])c1 (stereo not drawn)	60.2*	24.5	i	-5.6	3.2
CN(C)Cc1csc(NC(=O)Nc2ccccc2C(C)(C)C)n1	·	7.8	·	·	·
O=C(O)Cn1nnc(-c2cccs2)n1	-4.3	7.2	i	-2.6	1.6
CC1=C(C#N)C(=O)NC(=O)/C1=C/c1ccc(-c2ccc(S(N)(=O)=O)cc2)o1	-1.9	-3.3	i	?	-33.2*
Nc1nc(-c2ccccc2)c(-c2ccccc2)n1N	·	3.5	+	54.0	-2.6
CCC12CCCN3CCC4(C(=C(C(=O)OC)C1)Nc1ccccc14)C32 (stereo not drawn)	-33.4	-99.3	+	17.3	-0.7
Nc1ccc(S(=O)(=O)Nc2nc3ccccc3o2)cc1	·	11.3	+	55.2*	-3.3
CCN1C(=O)/C(=C2\SC(=S)N(NC(=O)c3ccccc3O)C2=O)c2ccccc21	12.8	38.7*	i	-15.2	-39.6*
CCOC(=O)C1(C)CCN1C(=O)c1c(F)cccc1F (stereo not drawn)	·	-3.4	·	·	·
CCc1ccccc1NC(=O)CCC(=O)N1CCN(C(C)=O)CC1	·	-59.5	·	·	·
CC1=C(C(=O)O)N2C(=O)C(NC(=O)c3ccccc3Cl)C2SC1 (stereo not drawn)	·	25.5	i	-2.2	-1.3
C=CCc1c(C)nc(-c2ccccc2)nc1Nc1ccccc1O	-16.6	0.4	+	68.7	0.6
CN(c1ccccc1C(=O)NCc1ccco1)S(C)(=O)=O	0.7	10.9	+	55.0*	-0.4
O=c1c2c([nH]c3ccccc13)C(=C1CCCC1)CC2	-15.3	4.1	+	82.3*	-7.5
COC(=O)C(C#N)c1nc2ccccc2nc1N1CCN(Cc2ccc3c(c2)OCO3)CC1 (stereo not drawn)	·	·	i	11.3	-2.5
CCCCOC(=O)C(C#N)c1nc2ccccc2nc1N1CCN(Cc2ccc3c(c2)OCO3)CC1 (stereo not drawn)	1.1	0.9	+	53.9*	-2.7
CCn1c(=S)sc2c(=O)n(-c3ccccc3)c(=S)[nH]c21	6.9	5.2	i	-16.1	1.4
CC(=O)c1ccc(NC(=O)c2ccc3nc(-c4ccco4)c(-c4ccco4)nc3c2)cc1	98.9*	8.1	+	103.4*	-5.8

Assay outcomes deposited in PubChem BioAssay by several laboratories.
